# Assay results: PMC7862700, “An all-to-all approach to the identification of sequence-specific readers for epigenetic DNA modifications on cytosine”
# Assays:
# Assay in all cases: DAPPL (digital affinity profiling via proximity ligation, sequencing); 10 mM Tris-HCl pH 7.5, 50 mM NaCl, 1 mM DTT, 4% glycerol, room temperature, 30 min; GST-TFs on glutathione beads, 16-mer random dsDNA library, 0.1% formaldehyde crosslink after washing; high values mean tight binding
# [1] = target: T1, FLI1 (Homo sapiens, UniProt Q01543 1-452); details: protein: recombinant; tags: N-terminal GST; dsDNA, one strand shown
# T1 sequence: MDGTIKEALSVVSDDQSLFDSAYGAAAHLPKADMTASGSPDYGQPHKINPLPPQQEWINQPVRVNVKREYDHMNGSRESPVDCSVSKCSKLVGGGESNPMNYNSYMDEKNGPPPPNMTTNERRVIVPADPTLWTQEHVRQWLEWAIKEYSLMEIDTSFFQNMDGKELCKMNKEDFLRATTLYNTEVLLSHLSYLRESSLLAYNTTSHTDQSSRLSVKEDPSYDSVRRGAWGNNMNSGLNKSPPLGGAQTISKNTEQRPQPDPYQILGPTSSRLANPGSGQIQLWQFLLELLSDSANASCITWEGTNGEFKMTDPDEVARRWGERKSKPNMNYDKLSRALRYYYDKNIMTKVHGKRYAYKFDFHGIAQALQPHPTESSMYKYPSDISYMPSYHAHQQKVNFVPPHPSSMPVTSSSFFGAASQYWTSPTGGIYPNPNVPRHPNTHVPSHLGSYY
# In short: (§1)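 Human transcription factors were made in yeast as GST fusions, captured on glutathione beads and barcoded with DNA. With a tag-only sample included, the pool was incubated with 200 nmole of a random double-stranded 16-mer DNA library in Tris/NaCl/DTT/glycerol buffer at room temperature for 30 min, then crosslinked with 0.1% formaldehyde after washing, ligated by proximity, amplified and sequenced. For binding signal, each hexamer's read frequency for a factor is divided by its frequency for the tag-only sample.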
# [2] = target: T2, ELK1 (Homo sapiens, UniProt P19419 1-428); details: protein: recombinant; tags: N-terminal GST; dsDNA, one strand shown
# T2 sequence: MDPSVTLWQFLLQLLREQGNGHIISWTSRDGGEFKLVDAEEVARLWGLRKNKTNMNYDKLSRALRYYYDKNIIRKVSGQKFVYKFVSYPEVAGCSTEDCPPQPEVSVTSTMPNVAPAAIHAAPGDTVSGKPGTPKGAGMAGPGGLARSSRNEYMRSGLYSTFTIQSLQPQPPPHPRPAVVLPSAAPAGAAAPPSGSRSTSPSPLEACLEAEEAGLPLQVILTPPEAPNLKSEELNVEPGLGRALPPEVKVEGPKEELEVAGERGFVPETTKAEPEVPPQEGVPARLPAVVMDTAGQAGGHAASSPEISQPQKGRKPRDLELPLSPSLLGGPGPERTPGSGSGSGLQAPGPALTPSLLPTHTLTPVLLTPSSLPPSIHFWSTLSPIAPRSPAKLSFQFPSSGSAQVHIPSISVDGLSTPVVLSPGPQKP
# In short: as §1
# [3] = target: T3, GABPA (Homo sapiens, UniProt Q06546 1-454); details: protein: recombinant; tags: N-terminal GST; dsDNA, one strand shown
# T3 sequence: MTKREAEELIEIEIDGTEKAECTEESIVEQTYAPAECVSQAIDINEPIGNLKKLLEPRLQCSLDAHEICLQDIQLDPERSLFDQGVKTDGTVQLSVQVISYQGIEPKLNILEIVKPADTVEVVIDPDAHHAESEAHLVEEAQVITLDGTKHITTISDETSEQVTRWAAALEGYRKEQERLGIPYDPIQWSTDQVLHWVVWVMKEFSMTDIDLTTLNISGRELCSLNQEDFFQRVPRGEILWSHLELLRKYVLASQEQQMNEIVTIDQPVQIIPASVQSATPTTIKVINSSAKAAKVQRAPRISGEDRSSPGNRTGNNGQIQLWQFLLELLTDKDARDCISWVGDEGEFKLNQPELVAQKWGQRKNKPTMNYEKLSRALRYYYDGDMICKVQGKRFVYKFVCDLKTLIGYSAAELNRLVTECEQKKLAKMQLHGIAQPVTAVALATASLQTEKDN
# In short: as §1
# [4] = target: T4, ERG (Homo sapiens, UniProt P11308 1-479); details: protein: recombinant; tags: N-terminal GST; dsDNA, one strand shown
# T4 sequence: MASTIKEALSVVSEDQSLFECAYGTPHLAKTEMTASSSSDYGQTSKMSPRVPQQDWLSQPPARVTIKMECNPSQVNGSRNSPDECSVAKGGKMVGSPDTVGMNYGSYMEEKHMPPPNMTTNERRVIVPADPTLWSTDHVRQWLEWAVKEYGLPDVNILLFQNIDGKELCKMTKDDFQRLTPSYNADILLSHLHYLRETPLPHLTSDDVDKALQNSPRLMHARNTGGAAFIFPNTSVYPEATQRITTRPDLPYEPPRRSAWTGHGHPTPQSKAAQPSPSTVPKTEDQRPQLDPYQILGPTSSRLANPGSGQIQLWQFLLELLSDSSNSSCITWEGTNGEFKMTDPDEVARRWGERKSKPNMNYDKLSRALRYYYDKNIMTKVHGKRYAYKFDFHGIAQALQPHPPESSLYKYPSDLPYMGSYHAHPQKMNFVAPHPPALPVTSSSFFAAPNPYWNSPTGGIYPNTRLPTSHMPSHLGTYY
# In short: as §1
# [5] = target: ELF1 (Homo sapiens, UniProt P32519 1-619); details: protein: recombinant; tags: N-terminal GST; dsDNA, one strand shown
# In short: as §1
# [6] = target: T5, EHF (Homo sapiens, UniProt Q9NZC4 1-300); details: protein: recombinant; tags: N-terminal GST; dsDNA, one strand shown
# T5 sequence: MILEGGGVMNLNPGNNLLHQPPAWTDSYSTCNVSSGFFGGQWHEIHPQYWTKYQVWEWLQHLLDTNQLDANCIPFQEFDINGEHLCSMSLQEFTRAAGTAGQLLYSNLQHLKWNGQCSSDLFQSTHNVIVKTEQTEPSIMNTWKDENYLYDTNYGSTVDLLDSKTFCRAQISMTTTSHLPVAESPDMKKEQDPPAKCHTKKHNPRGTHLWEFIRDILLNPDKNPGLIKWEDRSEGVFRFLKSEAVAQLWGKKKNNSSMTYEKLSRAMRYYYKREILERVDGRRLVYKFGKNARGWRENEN
# In short: as §1
# [7] = target: SPI1 (Homo sapiens, UniProt P17947 1-270); details: protein: recombinant; tags: N-terminal GST; dsDNA, one strand shown
# In short: as §1
# [8] = target: SPIB (Homo sapiens, UniProt Q01892 1-262); details: protein: recombinant; tags: N-terminal GST; dsDNA, one strand shown
# In short: as §1
# [9] = target: T6, ELK3 (Homo sapiens, UniProt P41970 1-407); details: protein: recombinant; tags: N-terminal GST; dsDNA, one strand shown
# T6 sequence: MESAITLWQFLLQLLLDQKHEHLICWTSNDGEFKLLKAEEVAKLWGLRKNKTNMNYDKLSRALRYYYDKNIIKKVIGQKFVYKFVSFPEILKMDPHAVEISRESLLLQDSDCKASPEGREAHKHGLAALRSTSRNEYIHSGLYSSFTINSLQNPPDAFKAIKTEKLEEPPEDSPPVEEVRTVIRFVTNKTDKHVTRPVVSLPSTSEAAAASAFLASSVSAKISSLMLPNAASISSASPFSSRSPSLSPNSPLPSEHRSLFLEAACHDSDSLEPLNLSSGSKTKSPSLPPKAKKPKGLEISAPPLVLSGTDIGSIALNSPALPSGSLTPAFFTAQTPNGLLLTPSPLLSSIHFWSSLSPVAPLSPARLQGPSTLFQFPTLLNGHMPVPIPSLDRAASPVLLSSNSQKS
# In short: as §1
# [10] = target: T7, FEV (Homo sapiens, UniProt Q99581 1-238); details: protein: recombinant; tags: N-terminal GST; dsDNA, one strand shown
# T7 sequence: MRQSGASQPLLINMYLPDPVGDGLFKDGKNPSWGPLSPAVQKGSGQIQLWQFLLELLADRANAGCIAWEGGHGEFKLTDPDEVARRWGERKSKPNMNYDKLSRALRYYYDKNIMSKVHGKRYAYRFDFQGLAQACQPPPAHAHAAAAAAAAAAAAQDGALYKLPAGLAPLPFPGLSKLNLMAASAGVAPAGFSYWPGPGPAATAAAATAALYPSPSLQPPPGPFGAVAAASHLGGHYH
# In short: as §1
# [11] = target: ETV5 (Homo sapiens, UniProt P41161 1-510); details: protein: recombinant; tags: N-terminal GST; dsDNA, one strand shown
# In short: as §1
# [12] = target: HSF1 (Homo sapiens, UniProt Q00613 1-529); details: protein: recombinant; tags: N-terminal GST; chain copies: 3; dsDNA, one strand shown
# In short: as §1
# [13] = target: T8, SPIC (Homo sapiens, UniProt Q8N5J4 1-248); details: protein: recombinant; tags: N-terminal GST; dsDNA, one strand shown
# T8 sequence: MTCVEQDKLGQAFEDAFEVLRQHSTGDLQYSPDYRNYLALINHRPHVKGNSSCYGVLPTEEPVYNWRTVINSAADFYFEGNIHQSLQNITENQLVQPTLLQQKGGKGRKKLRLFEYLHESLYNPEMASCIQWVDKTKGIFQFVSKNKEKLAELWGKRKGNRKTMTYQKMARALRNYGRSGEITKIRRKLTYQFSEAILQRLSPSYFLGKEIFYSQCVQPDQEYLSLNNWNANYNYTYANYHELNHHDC
# In short: as §1
# [14] = target: ELF4 (Homo sapiens, UniProt Q99607 1-663); details: protein: recombinant; tags: N-terminal GST; dsDNA, one strand shown
# In short: as §1
# [15] = target: T9, ELK4 (Homo sapiens, UniProt P28324-2 1-405); details: protein: recombinant; tags: N-terminal GST; dsDNA, one strand shown
# T9 sequence: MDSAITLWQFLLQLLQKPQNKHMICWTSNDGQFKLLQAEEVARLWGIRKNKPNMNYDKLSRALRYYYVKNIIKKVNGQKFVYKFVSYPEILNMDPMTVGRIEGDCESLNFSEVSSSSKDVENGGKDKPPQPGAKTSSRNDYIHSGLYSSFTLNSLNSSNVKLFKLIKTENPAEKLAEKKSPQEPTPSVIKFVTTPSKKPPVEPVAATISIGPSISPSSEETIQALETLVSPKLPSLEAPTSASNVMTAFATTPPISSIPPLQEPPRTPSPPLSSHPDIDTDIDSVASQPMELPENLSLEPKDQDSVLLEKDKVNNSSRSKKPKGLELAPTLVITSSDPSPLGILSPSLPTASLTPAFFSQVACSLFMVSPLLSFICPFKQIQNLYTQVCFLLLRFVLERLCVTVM
# In short: as §1
# [16] = target: T10, ETV2 (Homo sapiens, UniProt O00321 1-342); details: protein: recombinant; tags: N-terminal GST; dsDNA, one strand shown
# T10 sequence: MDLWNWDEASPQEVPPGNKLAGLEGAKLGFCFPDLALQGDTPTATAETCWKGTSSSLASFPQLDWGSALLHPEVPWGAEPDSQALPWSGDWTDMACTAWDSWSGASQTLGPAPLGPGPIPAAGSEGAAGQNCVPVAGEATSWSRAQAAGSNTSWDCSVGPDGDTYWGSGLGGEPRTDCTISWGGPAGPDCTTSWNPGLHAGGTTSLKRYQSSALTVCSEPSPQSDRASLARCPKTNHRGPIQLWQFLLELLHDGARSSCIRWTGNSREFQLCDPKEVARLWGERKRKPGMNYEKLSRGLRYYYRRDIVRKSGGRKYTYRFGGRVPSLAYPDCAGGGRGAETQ
# In short: as §1
# [17] = target: T11, ELF3 (Homo sapiens, UniProt P78545 1-371); details: protein: recombinant; tags: N-terminal GST; dsDNA, one strand shown
# T11 sequence: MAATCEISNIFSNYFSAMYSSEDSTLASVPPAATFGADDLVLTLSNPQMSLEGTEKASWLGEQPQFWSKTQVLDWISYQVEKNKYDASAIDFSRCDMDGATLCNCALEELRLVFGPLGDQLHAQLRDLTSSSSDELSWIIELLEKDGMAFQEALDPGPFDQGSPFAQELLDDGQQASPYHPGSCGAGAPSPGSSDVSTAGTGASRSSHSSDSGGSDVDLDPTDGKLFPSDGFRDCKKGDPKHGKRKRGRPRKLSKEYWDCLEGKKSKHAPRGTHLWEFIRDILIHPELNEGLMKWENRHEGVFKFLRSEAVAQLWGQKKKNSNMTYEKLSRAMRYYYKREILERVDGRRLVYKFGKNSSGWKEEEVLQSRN
# In short: as §1
# [18] = target: CRX (Homo sapiens, UniProt O43186 1-299); details: protein: recombinant; tags: N-terminal GST; dsDNA, one strand shown
# In short: as §1
# [19] = target: ETV1 (Homo sapiens, UniProt P50549 1-477); details: protein: recombinant; tags: N-terminal GST; dsDNA, one strand shown
# In short: as §1
# ETV5, sequence (P41161 whole entry): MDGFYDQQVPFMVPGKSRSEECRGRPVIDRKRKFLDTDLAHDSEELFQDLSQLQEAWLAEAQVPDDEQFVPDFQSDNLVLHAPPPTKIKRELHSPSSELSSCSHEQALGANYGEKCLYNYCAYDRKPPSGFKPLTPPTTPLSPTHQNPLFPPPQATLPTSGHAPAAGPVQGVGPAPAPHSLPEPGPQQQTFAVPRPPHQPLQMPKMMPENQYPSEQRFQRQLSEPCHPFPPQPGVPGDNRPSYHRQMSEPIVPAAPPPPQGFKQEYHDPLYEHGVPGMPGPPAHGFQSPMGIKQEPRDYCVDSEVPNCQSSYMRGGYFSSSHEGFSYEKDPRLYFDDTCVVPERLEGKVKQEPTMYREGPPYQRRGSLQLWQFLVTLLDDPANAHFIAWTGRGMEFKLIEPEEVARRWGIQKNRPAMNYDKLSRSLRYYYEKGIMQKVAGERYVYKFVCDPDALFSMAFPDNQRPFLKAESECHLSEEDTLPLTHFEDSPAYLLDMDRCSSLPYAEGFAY
# ELF4, sequence (Q99607 whole entry): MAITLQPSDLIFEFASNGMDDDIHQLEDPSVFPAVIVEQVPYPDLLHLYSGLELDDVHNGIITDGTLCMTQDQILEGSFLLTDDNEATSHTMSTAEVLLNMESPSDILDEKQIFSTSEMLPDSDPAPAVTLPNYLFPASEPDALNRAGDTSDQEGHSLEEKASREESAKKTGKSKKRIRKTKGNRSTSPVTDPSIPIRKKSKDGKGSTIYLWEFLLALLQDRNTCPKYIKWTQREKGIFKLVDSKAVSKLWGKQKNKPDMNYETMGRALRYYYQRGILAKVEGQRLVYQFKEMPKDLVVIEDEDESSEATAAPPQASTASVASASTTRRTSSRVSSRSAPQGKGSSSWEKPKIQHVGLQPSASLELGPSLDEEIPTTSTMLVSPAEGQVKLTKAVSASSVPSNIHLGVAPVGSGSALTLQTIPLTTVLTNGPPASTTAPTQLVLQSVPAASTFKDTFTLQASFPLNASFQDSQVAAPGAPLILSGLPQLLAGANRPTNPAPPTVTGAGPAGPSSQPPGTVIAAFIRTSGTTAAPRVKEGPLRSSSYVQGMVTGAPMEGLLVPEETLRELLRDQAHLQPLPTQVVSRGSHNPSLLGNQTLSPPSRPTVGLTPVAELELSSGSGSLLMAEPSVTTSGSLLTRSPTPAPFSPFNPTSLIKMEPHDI
# ELF1, sequence (P32519 whole entry): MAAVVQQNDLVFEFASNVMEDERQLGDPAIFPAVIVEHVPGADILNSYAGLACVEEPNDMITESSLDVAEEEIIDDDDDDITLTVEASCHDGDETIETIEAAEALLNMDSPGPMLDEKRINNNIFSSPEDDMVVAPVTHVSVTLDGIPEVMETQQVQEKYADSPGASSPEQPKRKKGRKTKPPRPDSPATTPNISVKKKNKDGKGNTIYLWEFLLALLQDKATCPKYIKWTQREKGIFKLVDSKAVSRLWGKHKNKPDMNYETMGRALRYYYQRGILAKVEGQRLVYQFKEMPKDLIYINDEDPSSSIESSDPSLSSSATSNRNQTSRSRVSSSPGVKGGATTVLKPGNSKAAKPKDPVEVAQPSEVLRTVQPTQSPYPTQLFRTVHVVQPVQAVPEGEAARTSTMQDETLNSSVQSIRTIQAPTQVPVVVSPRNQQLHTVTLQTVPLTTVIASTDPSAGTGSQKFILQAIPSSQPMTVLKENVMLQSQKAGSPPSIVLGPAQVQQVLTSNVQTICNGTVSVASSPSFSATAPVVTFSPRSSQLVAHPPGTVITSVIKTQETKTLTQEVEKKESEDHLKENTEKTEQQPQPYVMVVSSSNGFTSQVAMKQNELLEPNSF
# HSF1, sequence (Q00613 whole entry): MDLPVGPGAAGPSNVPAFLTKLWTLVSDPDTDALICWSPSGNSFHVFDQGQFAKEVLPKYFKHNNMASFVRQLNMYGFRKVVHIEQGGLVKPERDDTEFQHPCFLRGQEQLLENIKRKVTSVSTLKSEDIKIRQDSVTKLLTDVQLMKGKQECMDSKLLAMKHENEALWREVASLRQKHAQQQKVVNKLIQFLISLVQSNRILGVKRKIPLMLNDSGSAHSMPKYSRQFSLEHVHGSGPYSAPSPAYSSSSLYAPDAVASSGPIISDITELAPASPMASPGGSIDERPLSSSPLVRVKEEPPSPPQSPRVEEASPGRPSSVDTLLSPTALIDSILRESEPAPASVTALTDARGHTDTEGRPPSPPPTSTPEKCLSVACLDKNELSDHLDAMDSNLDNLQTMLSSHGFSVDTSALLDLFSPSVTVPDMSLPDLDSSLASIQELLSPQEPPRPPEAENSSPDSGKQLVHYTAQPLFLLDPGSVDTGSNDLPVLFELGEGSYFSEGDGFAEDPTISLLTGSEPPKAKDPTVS
# CRX, sequence (O43186 whole entry): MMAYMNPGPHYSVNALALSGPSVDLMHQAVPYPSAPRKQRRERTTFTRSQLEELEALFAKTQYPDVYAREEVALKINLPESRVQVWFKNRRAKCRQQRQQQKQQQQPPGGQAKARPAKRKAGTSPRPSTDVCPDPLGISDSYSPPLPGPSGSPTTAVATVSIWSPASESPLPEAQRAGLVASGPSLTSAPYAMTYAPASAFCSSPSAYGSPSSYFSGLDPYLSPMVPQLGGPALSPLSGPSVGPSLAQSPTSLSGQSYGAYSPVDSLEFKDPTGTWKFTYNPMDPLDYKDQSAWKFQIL
# ETV1, sequence (P50549 whole entry): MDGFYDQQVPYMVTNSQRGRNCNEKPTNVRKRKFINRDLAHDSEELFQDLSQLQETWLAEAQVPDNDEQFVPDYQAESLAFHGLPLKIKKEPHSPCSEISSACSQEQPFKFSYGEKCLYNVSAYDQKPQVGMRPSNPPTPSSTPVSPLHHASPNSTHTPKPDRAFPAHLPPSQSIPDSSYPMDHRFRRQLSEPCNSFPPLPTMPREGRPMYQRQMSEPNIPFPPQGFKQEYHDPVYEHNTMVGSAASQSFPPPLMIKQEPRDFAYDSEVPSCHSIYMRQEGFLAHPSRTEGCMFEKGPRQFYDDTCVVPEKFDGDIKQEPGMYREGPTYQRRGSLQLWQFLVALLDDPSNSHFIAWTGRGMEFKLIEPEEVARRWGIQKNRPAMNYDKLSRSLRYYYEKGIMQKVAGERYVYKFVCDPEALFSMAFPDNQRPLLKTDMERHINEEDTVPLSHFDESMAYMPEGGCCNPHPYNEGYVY
# SPIB, sequence (Q01892 whole entry): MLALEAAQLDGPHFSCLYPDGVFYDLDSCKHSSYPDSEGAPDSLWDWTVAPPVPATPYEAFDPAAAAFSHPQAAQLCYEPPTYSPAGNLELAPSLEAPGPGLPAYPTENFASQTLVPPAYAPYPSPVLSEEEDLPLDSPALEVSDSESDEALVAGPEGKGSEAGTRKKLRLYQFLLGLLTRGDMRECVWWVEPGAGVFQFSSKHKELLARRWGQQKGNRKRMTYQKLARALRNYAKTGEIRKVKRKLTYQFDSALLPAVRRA
sequence,measurement,setting,value
TGACTC,binding signal,[1],"1.49 fold enrichment (6-mer frequency, TF over GST control)"
same,binding signal,[2],"1.39 fold enrichment (6-mer frequency, TF over GST control)"
same,binding signal,[3],"1.4 fold enrichment (6-mer frequency, TF over GST control)"
same,binding signal,[4],"1.39 fold enrichment (6-mer frequency, TF over GST control)"
same,binding signal,[5],"1.36 fold enrichment (6-mer frequency, TF over GST control)"
same,binding signal,[6],"1.27 fold enrichment (6-mer frequency, TF over GST control)"
same,binding signal,[7],"1.27 fold enrichment (6-mer frequency, TF over GST control)"
same,binding signal,[8],"1.42 fold enrichment (6-mer frequency, TF over GST control)"
same,binding signal,[9],"1.41 fold enrichment (6-mer frequency, TF over GST control)"
same,binding signal,[10],"1.36 fold enrichment (6-mer frequency, TF over GST control)"
same,binding signal,[11],"1.24 fold enrichment (6-mer frequency, TF over GST control)"
same,binding signal,[12],"1.1 fold enrichment (6-mer frequency, TF over GST control)"
same,binding signal,[13],"1.48 fold enrichment (6-mer frequency, TF over GST control)"
same,binding signal,[14],"1.35 fold enrichment (6-mer frequency, TF over GST control)"
same,binding signal,[15],"1.31 fold enrichment (6-mer frequency, TF over GST control)"
same,binding signal,[16],"1.31 fold enrichment (6-mer frequency, TF over GST control)"
same,binding signal,[17],"1.36 fold enrichment (6-mer frequency, TF over GST control)"
same,binding signal,[18],"1.07 fold enrichment (6-mer frequency, TF over GST control)"
same,binding signal,[19],"1.33 fold enrichment (6-mer frequency, TF over GST control)"
